Data on 27 compounds can be found in ChEMBL document CHEMBL4513141, “CO-ADD screening of NIH (USA) - Clinical Collection” (2021).

The structures appear in SMILES notation. Measured potencies and affinities stand elsewhere.

The test system of assay [1] is Staphylococcus aureus. The settings on record: Concentration 20 uM; ASSAY_TEST Inhibition of Bacterial Growth; detection method Absorption (OD600); MEDIA CAMHB; plate type 384well; NBS; CORNING #3640; time 18 hr.
For assay [2], the system named is Escherichia coli. The following applies: Concentration 20 uM; ASSAY_TEST Inhibition of Bacterial Growth; detection method Absorption (OD600); MEDIA CAMHB; plate type 384well; NBS; CORNING #3640; time 18 hr.

As for `CNCC[C@@H](Oc1ccccc1C)c1ccccc1.Cl` [ATOMOXETINE HYDROCHLORIDE], the Inhibition in assay [1] is listed as -21.69%; in assay [2] it was 5.13%.
As to `CN(C)CC[C@@H](c1ccc(Br)cc1)c1ccccn1.O=C(O)/C=C\C(=O)O` [DEXBROMPHENIRAMINE MALEATE], the Inhibition in assay [1] is listed as 4.45%; in assay [2], 5.01%.
As to `Br.Br.O=C1CC2(CCCC2)CC(=O)N1CCNCC1COc2ccccc2O1` (centres undefined), the Inhibition in assay [1] is 17.36%; in assay [2] it was 6.1%.
In the case of `CCc1nn(CCCN2CCN(c3cccc(Cl)c3)CC2)c(=O)n1CCOc1ccccc1.Cl` [NEFAZODONE HYDROCHLORIDE], the results for the Inhibition in assay [1] and in assay [2] were 6.52% and 3.73%, respectively.
For `CCCc1nc(C)c2c(O)nc(-c3cc(S(=O)(=O)N4CCN(CC)CC4)ccc3OCC)nn12.O=C(O)CC(O)(CC(=O)O)C(=O)O`, the Inhibition is 14.18% in assay [1] and -4.2% in assay [2].
As to `C[C@H](CS)C(=O)N1CCC[C@H]1C(=O)O` [CAPTOPRIL], the results for the Inhibition in assay [1] and in assay [2] were -7.06% and 4.92%, respectively.
For `Nc1nc(N)nc(-c2cc(Cl)ccc2Cl)n1.O=C(O)/C=C\C(=O)O` [IRSOGLADINE MALEATE], in that order: 8.27% and 0.86%.
For `CCOC(=O)[C@H](CCc1ccccc1)N[C@H]1CCc2ccccc2N(CC(=O)O)C1=O.Cl` [BENAZEPRIL HYDROCHLORIDE], in that order: 9.63% and 0.93%.
Turning to `COc1cc2c(cc1OC)C(=O)C(CC1CCN(Cc3ccccc3)CC1)C2.Cl` (centres undefined) [DONEPEZIL HYDROCHLORIDE], the Inhibition in assay [1] is recorded as 12.57%; in assay [2], -6.95%.
As for `Sc1ncnc2nc[nH]c12` [MERCAPTOPURINE ANHYDROUS], the Inhibition amounted to 22.75% in assay [1] and 6.85% in assay [2].
Consider `CN(C)CCCN1c2ccccc2CCc2ccccc21.Cl` [IMIPRAMINE HYDROCHLORIDE], for which the figures for the Inhibition in assay [1] and in assay [2] were 8.95% and -1.44%, respectively.
For `COc1cc(C[C@@H](CO)[C@H](CO)Cc2ccc(O)c(OC)c2)ccc1O` [(+)-SECOISOLARICIRESINOL], in that order: 14.2% and -3.86%.
As for `CC(=O)SCC(Cc1ccccc1)C(=O)NCC(=O)OCc1ccccc1` (centres undefined) [RACECADOTRIL], the Inhibition in assay [1] is given as 11.13%; in assay [2] it was -5.63%.
For `CC(C)(C)NC[C@H](O)COc1nsnc1N1CCOCC1.O=C(O)/C=C\C(=O)O` [TIMOLOL MALEATE] the same measures were 2.99% and 1.71%.
For `O=C1N[C@H](C(=O)O)CS1` [PROCYSTEINE], in that order: 10.52% and 6.28%.
Take `COc1ccccc1OCC(O)COC(N)=O` (centres undefined) [METHOCARBAMOL]: the Inhibition in assay [1] is 12.79%; in assay [2], -0.64%.
In the case of `CCN(CC)C(=O)[C@]1(c2ccccc2)C[C@@H]1CN.Cl` [1R,2S-MILNACIPRAN HYDROCHLORIDE], the Inhibition in assay [1] was determined as 5.25%; in assay [2], 4.64%.
For `CCOC(=O)C1(CCCCCCOc2ccc(Cl)cc2)CO1` (stereo not drawn) [rac-ETOMOXIR] the same measures were 3.7% and -5.87%.
For `CN(C)CCCN1c2ccccc2CCc2ccc(Cl)cc21.Cl` [CLOMIPRAMINE HYDROCHLORIDE], in that order: 14.19% and 7.04%.
As for `CC1(C)C[C@@H]1C(=O)N/C(=C\CCCCSC[C@H](N)C(=O)O)C(=O)[O-].[Na+]` [CILASTATIN SODIUM], the values for the Inhibition in assay [1] and in assay [2] were -4.51% and -0.62%, respectively.
For `CCCN(CCC)S(=O)(=O)c1ccc(C(=O)O)cc1` [PROBENECID] the same measures were 13.34% and 1.2%.
For `Cl.NC[C@H]1CC[C@H](C(=O)Oc2ccc(CCC(=O)O)cc2)CC1` [CETRAXATE HYDROCHLORIDE], in that order: 14.3% and -0.51%.
As to `CCCSc1ccc2[nH]c(NC(=O)OC)nc2c1` [ALBENDAZOLE], the Inhibition in assay [1] was determined as 3.05%; in assay [2] it was 1.87%.
For `Cl.O=C(O)/C=C/c1ccc(Cn2ccnc2)cc1` the same measures were -2.16% and 6.89%.
Take `CN1CCCCC1CCN1c2ccccc2Sc2ccc([S+](C)[O-])cc21.O=S(=O)(O)c1ccccc1` (centres undefined) [MESORIDAZINE BESYLATE]: the Inhibition in assay [1] is on record as -15.92%; in assay [2], 4.24%.
For `C[C@]12CCC(=O)C=C1CC[C@@H]1[C@@H]2[C@@H](O)C[C@@]2(C)[C@H]1CC[C@]2(O)C(=O)COC(=O)CCC(=O)O` [HYDROCORTISONE HEMISUCCINATE ANHYDROUS], in that order: -27.4% and 4.71%.
Consider `CC(C)OC(=O)CCC/C=C\C[C@@H]1[C@@H](CC[C@@H](O)CCc2ccccc2)[C@H](O)C[C@@H]1O` [LATANOPROST], for which the Inhibition in assay [1] came out at 13.97%; in assay [2] it was 1.96%.

For orientation: Inhibition means the drop in the measured response relative to a control, in per cent.
